D1 antag – blocks dopamine activation of the human D1 receptor | P21728 | activity change, negative = inhibition, % at 10 µM | HEK293 TREx D1 cells, calcium flux, dopamine EC80; active compounds read low | 360,000 compounds, 3.2% hits; in the data active means activity change below about -30%; further: on the % scale 0 is the no-effect control and ±100 the full control effect
Target sequence (P21728 whole entry, looked up): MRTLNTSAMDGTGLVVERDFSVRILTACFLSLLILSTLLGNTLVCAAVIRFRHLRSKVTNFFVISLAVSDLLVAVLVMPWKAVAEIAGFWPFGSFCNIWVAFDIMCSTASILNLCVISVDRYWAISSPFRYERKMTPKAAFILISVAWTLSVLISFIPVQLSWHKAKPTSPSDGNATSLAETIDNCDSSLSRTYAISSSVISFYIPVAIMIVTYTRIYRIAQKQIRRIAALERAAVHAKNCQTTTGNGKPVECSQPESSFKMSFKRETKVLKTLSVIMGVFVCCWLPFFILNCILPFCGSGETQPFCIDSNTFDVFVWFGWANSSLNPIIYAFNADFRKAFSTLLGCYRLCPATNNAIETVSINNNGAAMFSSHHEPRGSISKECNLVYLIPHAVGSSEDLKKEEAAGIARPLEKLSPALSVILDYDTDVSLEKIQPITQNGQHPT
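After overnight tetracycline induction at 30 C, force-coupled D1 HEK293 cells took up a no-wash calcium dye at room temperature. Compounds were added and monitored 180 s, and the response to EC80 dopamine was then recorded.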
D3 antag – blocks the human D3 dopamine receptor; P35462; 360,000 compounds, 2.5% hits; D3R cells, DiscoveRx beta-arrestin luminescence, antagonist mode; active compounds read low; max response, negative = inhibition, %; in the data active means max response below about -50%; inconclusive means no clear call, values can overlap the other calls; further: on the % scale 0 is the no-effect control and ±100 the full control effect
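Cells expressing the human receptor were seeded at 1500 cells/well, incubated overnight at 37 degrees C in 5% CO2, then exposed to library compounds with dopamine controls for 90 minutes at 37 degrees C before luminescent detection.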
D1 ag – agonists of human D1 dopamine receptor | 360,000 compounds, 1% hits | HEK293 T-REx D1 cells, calcium flux, agonist mode | activation, % at 2 µM; in the data active means activation above about 30%; further: 0% is about no effect
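Inducible HEK293 T-REx D1 cells, force-coupled to calcium signalling, were plated at 4000 cells/well with tetracycline and held overnight at 30 C. After no-wash calcium dye loading, compound-evoked calcium rise over 180 s flagged agonists.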
D1 potentiator – human D1 dopamine receptor positive modulation; 360,000 compounds, 0.036% hits; P21728; AID 504651; potentiation, % at 10 µM; HEK293 TREx D1 cells, calcium flux, dopamine EC20 potentiation; in the data active means potentiation above about 30%; further: 0% is about no effect
D3 ag – agonists of human D3 dopamine receptor | P35462 | AID 652048 | max activation, % | 410,000 compounds, 0.58% hits | D3R DiscoveRx beta-arrestin cells, luminescence, 90 min; in the data active means max activation above about 30%; further: 0% is about no effect
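Agonist mode: compounds and dopamine controls were applied to plated cells for 90 min at 37 degrees C after an overnight attachment at 1500 cells/well. Luminescent read-out followed 30 - 60 minutes at room temperature with DiscoveRx detection reagent.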
* = called active by the depositor. Only some compounds are listed: those with a hit (about 6% of all), similar ones and a draw of the others.

How did CN(c1ccccc1)S(=O)(=O)c1cccc(NC(=O)c2cc(=O)c3ccccc3o2)c1 do in these assays?
D1 antag: -33.9*; D3 antag: 123.1; D1 ag: 4.5; D1 potentiator: -5.5; D3 ag: 16.8

How did Cc1csc2ncnc(N3CCN(C(=S)Nc4ccc(F)cc4F)CC3)c12 do in these assays?
D1 antag: -35.9*; D3 antag: 19.3; D1 ag: 10.3; D1 potentiator: -5.2; D3 ag: 40.7*

How did COCCCNc1nc2ccccc2nc1NS(=O)(=O)c1ccc(OC)cc1 do in these assays?
D1 antag: -1.5; D3 antag: 13.3; D1 ag: 2.0; D1 potentiator: -0.2; D3 ag: 1.6

Results for COc1cccc(/C(O)=C2\C(=O)C(=O)N(c3ccccn3)C2c2ccccc2OC)c1 (stereo unspecified) ?
D1 antag: 5.6; D3 antag: -50.5*; D1 ag: 4.1; D1 potentiator: -2.0; D3 ag: -0.9

What do the screens show for `CC(C)Oc1ccc(CC(=O)NNC(=S)Nc2ccccc2)cc1`?
D1 antag: 4.8; D3 antag: 0.5; D1 ag: 6.5; D1 potentiator: -6.8; D3 ag: 1.4

How did CCc1nn(CC(=O)NCCCN2CCc3ccccc3C2)c(=O)c2cc3sccc3n12 do in these assays?
D1 antag: -5.8; D3 antag: -112.4*; D1 ag: -0.1; D1 potentiator: -0.8; D3 ag: -15.5

What do the screens show for `Cc1ccc2cccc(OC(=O)c3ccc4c(c3)OCCO4)c2n1`?
D1 antag: -7.4; D3 antag: -50.1*; D1 ag: 3.4; D1 potentiator: -5.3; D3 ag: 2.1

How did COc1ccc(-c2cc3ccc(O)c(CN4CCCC4)c3oc2=O)cc1OC do in these assays?
D1 antag: -4.7; D1 ag: 3.5; D1 potentiator: 2.1; D3 ag: -8.2

What do the screens show for `N#Cc1c(-c2ccc(Cl)cc2)ccn2nc(C3CCCCC3)nc12`?
D1 antag: -31.4*; D3 antag: -19.2; D1 ag: -3.5; D1 potentiator: -4.2; D3 ag: 7.4

Results for COc1ccc(C(=O)CCC(=O)O)c2ccccc12 ?
D3 ag: -6.9

How did COC(=O)c1c(NC(=O)c2ccc(C(=O)c3ccccc3)cc2)sc2c1CC(C)(C)NC2(C)C do in these assays?
D3 antag: -11.2; D3 ag: 0.6

How did C=CCn1c(SCC(=O)NC2CCCCC2)nnc1-c1ccccn1 do in these assays?
D1 antag: -31.8*; D3 antag: 7.3; D1 ag: 3.1; D1 potentiator: -7.0; D3 ag: 0.2

How did C/C(=N\O)c1ccc(Cl)cc1Cl do in these assays?
D1 antag: -7.3; D3 antag: -19.9; D1 ag: 2.5; D1 potentiator: -4.0; D3 ag: 6.4

What do the screens show for `COc1ccc(C2SCCN2C(=S)Nc2cccc(C(F)(F)F)c2)cc1` (stereo unspecified)?
D1 antag: -35.6*; D3 antag: -29.1; D1 ag: 56.3*; D1 potentiator: -8.6; D3 ag: -33.2

Results for COc1ccc(C2/C(=C(/O)c3ccccc3)C(=O)C(=O)N2CCN2CCOCC2)c(OC)c1 (stereo unspecified) ?
D1 antag: 11.4; D3 antag: -56.5*; D1 ag: 0.3; D1 potentiator: 3.0; D3 ag: -0.4

What do the screens show for `COc1ccc(S(=O)(=O)N2CCC(O)(c3ccc(Cl)cc3)CC2)cc1OC`?
D1 antag: -23.4; D3 antag: 57.1; D1 ag: 0.3; D1 potentiator: -3.6; D3 ag: -0.1

How did Cc1ccc(S(=O)(=O)c2cc3c(=O)n4cccc(C)c4nc3n(Cc3ccncc3)c2=N)cc1 do in these assays?
D1 antag: -11.3; D3 antag: 9.7; D1 ag: 7.6; D1 potentiator: -0.6; D3 ag: 3.4

Results for COc1ccc(OC)c(/C=N/N=C(\N)c2nonc2N)c1 ?
D1 antag: -30.3*; D3 antag: -0.2; D1 ag: 1.5; D1 potentiator: -2.8; D3 ag: 5.1

Results for CCCCNC(=O)c1sc(=S)n2c1[nH]c(=O)c1ccccc12 ?
D1 antag: -16.4; D3 antag: -50.2*; D1 ag: 30.3*; D1 potentiator: -8.4; D3 ag: 0.1

What do the screens show for `O=C1C2CCCCN2C(=O)N1CCCCN1CCN(c2ccc(F)cc2)CC1` (stereo unspecified)?
D1 antag: -18.5; D3 antag: -92.0*; D1 ag: -0.8; D1 potentiator: -25.4; D3 ag: -12.2

How did CCSc1ccc([C@@H]2[C@H]3C(=O)N(CC)C(=O)[C@H]3[C@]3(C(=O)OC)CCCCN23)cc1OC do in these assays?
D3 antag: 55.8; D3 ag: 62.7*

Results for CCCCN(C)CCOc1ccccc1OCC ?
D1 antag: -7.8; D3 antag: -97.5*; D1 ag: 3.3; D1 potentiator: -7.0; D3 ag: -18.6

What do the screens show for `CCC1=NN2C(=N)/C(=C/c3cc(C)n(Cc4ccccc4)c3C)C(=O)N=C2S1`?
D1 antag: -51.3*; D3 antag: -6.4; D1 ag: 65.7*; D1 potentiator: -10.9; D3 ag: 1.0

Results for S=c1[nH]nc(-c2ccccc2Cl)n1/N=C/C=C/c1ccco1 ?
D1 antag: -35.7*; D3 antag: -21.5; D1 ag: 1.2; D1 potentiator: -4.0; D3 ag: -3.8

What do the screens show for `CCOc1ccc(NS(=O)(=O)c2ccc(C(=O)N3CCCC(C)C3)cc2)cc1` (stereo unspecified)?
D1 antag: -52.3*; D3 antag: 1.8; D1 ag: 59.1*; D1 potentiator: 5.8; D3 ag: 8.9

Results for COc1ccc(NC(=O)N2CCN(S(=O)(=O)c3ccc(F)cc3)CC2)c(OC)c1 ?
D1 antag: -11.2; D3 antag: -22.1; D1 ag: 0.6; D1 potentiator: 0.6; D3 ag: -10.9

Results for Cn1nnnc1Sc1ncnc2scc(-c3ccc(S(C)(=O)=O)cc3)c12 ?
D1 antag: -2.9; D1 ag: 6.8; D1 potentiator: 1.9

What do the screens show for `O=S(=O)(c1ccc(F)cc1)N1CCN(CC(O)COc2ccccc2F)CC1` (stereo unspecified)?
D1 antag: -16.2; D3 antag: -8.9; D1 ag: 7.0; D1 potentiator: -4.8; D3 ag: -12.3

Results for Cc1ccc(C(O)c2ncc(-c3ccc(F)cc3)[nH]2)c(C)c1 (stereo unspecified) ?
D3 antag: 19.3; D3 ag: 1.7

Results for Cc1ccc(C)c(N2CCN(C(=O)c3ccc(Nc4nc5ccccc5n5nnnc45)cc3)CC2)c1 ?
D1 antag: -6.6; D1 ag: 1.9; D1 potentiator: 1.7; D3 ag: -4.6

Results for O=S(=O)(c1cccc(NC(=S)N2CCN(c3ccc(F)cc3)CC2)c1)C(F)F ?
D1 antag: -35.1*; D3 antag: 8.8; D1 ag: 5.8; D1 potentiator: -14.4; D3 ag: -3.5

How did COCCN1C[C@@H](CO)O[C@@H](n2cnc3c(N4CCCC4)ncnc32)C1 do in these assays?
D3 antag: 45.7; D3 ag: 87.5*

Assay outcomes (PubChem)
